The list is not random: actives were taken first. Their share in the collection is about 8%.
HT1080 IDH1KD tx: kills HT-1080 cells with IDH1 knockdown. HT-1080 IDH1 knockdown viability, ATP luminescence, 48 h. Potency, µM (series often up to 46.1 µM), for inactives: at the highest dose activity, negative = toxicity, usual class: cytotoxic. hit rate 2% among 360,000. AID 686971;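 also: 0% = DMSO wells and -100% = cell-free medium wells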
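In this qHTS, HT-1080 cells depleted of IDH1 are exposed for 48 h at 37 °C to compound titrations. Toxicity is scored from CellTiter-Glo luminescence, with DMSO as full viability and medium alone as none.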
HT1080-NT tox: kills 2HG-producing HT-1080-NT fibrosarcoma cells | AID 686970 | HT-1080-NT fibrosarcoma viability, CellTiter-Glo ATP luminescence, 48 h | hit rate 1.6% among 360,000 | Potency, µM (doses to about 46.1 µM), for inactives: at the top dose activity, negative = less viability, most hits filed as cytotoxic;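 also: NT is the 2HG producing partner of a matched IDH1 knockdown line; 0% = DMSO-treated cells and -100% = media-only wells without cells; nearly all actives have a fitted effect of over 55% in size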
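Fibrosarcoma NT cells, 750 per well in 5% FBS RPMI, were exposed to compound for 48 hours. Viability: CellTiter-Glo luminescence.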
SW480 rerep: DNA re-replication induction in SW480 cells; SW480 DNA re-replication, Hoechst DNA content imaging, 48 h; Potency, µM (series often up to 46.1 µM), for the others: at the highest dose re-replication activation, actives largely listed as activators; hit rate 1.8% among 340,000; AID 624297; also: % of control where 0% means no effect; nearly all actives have a fitted effect of over 55% in size
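SW480 cells exposed to compounds for 48 hr at 37 C, 5% CO2, then Hoechst-stained 40 min. Nuclear DNA content imaged by fluorescence scanning (405 nm excitation, 500-530 nm emission); re-replication scored as increased high-intensity nuclei.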
KB-3-1 tox: kills parental KB-3-1 adenocarcinoma cells. Potency, µM (doses to about 46.1 µM), most hits filed as cytotoxic. hit rate 1.4% among 400,000. AID 1347075. KB-3-1 viability, CellTiter-Glo ATP luminescence, 72 h; also: % is scaled to controls: 0 for no effect and ±100 for the full control effect; nearly all actives have a fitted effect of over 60% in size
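Cytotoxicity in the drug-sensitive parental line KB-3-1 was scored as loss of CellTiter-Glo luminescence following 72 h incubation with compound. Values come from curve fitting of normalized concentration-response data.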
MCF10A rereplic: induces DNA re-replication in MCF 10a normal breast cells. MCF 10A DNA re-replication, Hoechst nuclear intensity, 48 h. Potency, µM (doses to about 46.1 µM), without a hit: at the top dose activity, positive = re-replication, usual class: activators. hit rate 2.9% among 350,000. AID 624296; also: % of control where 0% means no effect; nearly all actives have a fitted effect of over 50% in size
KB-V1 cytotox: kills drug-selected multidrug resistant KB-V1 cells | KB-V1 MDR cells viability, CellTiter-Glo, 72 h | hit rate 3.4% among 400,000 | Potency, µM (series often up to 46.1 µM), most hits filed as cytotoxic | AID 1347076; also: % is scaled to controls: 0 for no effect and ±100 for the full control effect; nearly all actives have a fitted effect of over 60% in size
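qHTS viability screen in drug-selected KB-V1 MDR cells: 72 h compound treatment at 37 degrees C, ATP luminescence end point.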
* marks the source's active call; other numbers are inactive results; i = inactive; ? = inconclusive; nt = no result shown; [ ] = dose if it differs, or a comment. Calls follow the shape of the dose curve; as a rule, active = well fitted curve in the direction sought with a large enough effect; inconclusive = small, poorly fitted or top-dose-only effect, or another doubt; inactive = no such curve, though single readings can be large; an effect the other way counts as inactive or inconclusive. Potency is read from the fitted curve at half-maximal effect.

SMILES	HT1080 IDH1KD tx	HT1080-NT tox	SW480 rerep	KB-3-1 tox	MCF10A rereplic	KB-V1 cytotox
O=C1CC(Nc2ccc(N3CCOCC3)cc2)C(=O)N1c1ccccc1 (stereo not given)	17%	-2%	?	i	8.2µM*	i
O=C(NC(=S)NNC(=O)c1cccs1)c1ccccc1	?	?	-1%	?	11%	i
COc1cc([N+](=O)[O-])cc(/C=N/N(CCC#N)C(C)=O)c1O	?	?	5.8µM*	i	?	i
Clc1ccccc1OCCCCN1CCNCC1	-1%	-21%	-44%	i	21µM*	i
Cc1ccc(-c2csc(/C(C#N)=C/Nc3ccc4c(c3)OCCO4)n2)cc1	7%	14%	?	i	3.7µM*	i
CCOC(=O)c1c(C)oc2nc(C)nc(N3CCN(c4cc(Cl)ccc4C)CC3)c12	nt	nt	nt	i	nt	?
COc1ccc(NC(=O)C2=C(C)Nc3ncnn3C2c2cccn2C)cc1 (stereo not given)	nt	nt	nt	i	nt	?
O=S(=O)(c1ccccc1)c1nc(-c2ccc(Cl)cc2Cl)oc1N1CCCCCC1	nt	nt	nt	i	nt	i
Cn1c(Cc2ccccc2)nnc1SCC(=O)N1CCCCC1	9%	-2%	-15%	i	0%	i
COc1cccc(CNc2ncnc3ccc(-c4c(C)noc4C)cc23)c1	nt	nt	-22%	i	?	?
CCCn1c(N)c(C(=O)CSc2nncs2)c(=O)[nH]c1=O	2%	14%	-5%	i	-5%	i
CC1CC(C)CN(CC(=O)NNC(=O)COc2ccc(Cl)cc2)C1 (stereo not given)	1%	11%	-6%	i	3%	?
CC1(C)Cc2c(ccc3ccccc23)C2=C(C(=O)N3CCCC3)C(=O)C(=O)N21	-16%	4%	4%	i	21µM*	i
CC(C)Cn1c(CNC(=O)c2ccccc2)nc2ccccc21	1%	-3%	2%	i	0%	?
CCN(CC)S(=O)(=O)c1cccc(NC(=O)c2cc(-c3cccs3)nn2-c2ccccc2)c1	0%	12%	8.2µM*	i	-48%	3.7µM*
COc1ccc(C(=O)N2CCc3cc(OC)c(OC)cc3C2c2ccc(OC)c(OC)c2)cc1OC (stereo not given)	-21%	-23%	4%	i	-18%	i
COc1ccccc1/C=N/NC(=O)CSc1ccc2ccccc2n1	?	?	?	i	16µM*	i
Cn1nc(C(=O)Nc2nc(-c3ccccn3)cs2)c2ccccc2c1=O	-11%	0%	1%	i	16%	1.3µM*
CC1(C)CC(=O)C2=C(C1)Oc1nc3ccccc3cc1C2C(C#N)C#N (stereo not given)	23µM*	18µM*	?	21µM*	9.2µM*	?
COc1ccc(NS(=O)(=O)c2cc(NC(=O)C3CC3)ccc2N2CCCCC2)cc1	?	-21%	?	?	?	?
COc1ccc(Cn2c(=O)[nH]c3cc(C(=O)N4CCN(Cc5ccccc5)CC4)ccc3c2=O)cc1	?	-29%	2%	?	20%	21µM*
COC(=O)C(=C/C(C)=C/c1cccnc1)C(=O)OC	-11%	-25%	?	?	8.2µM*	?
CN(C)N=C1c2cc(S(=O)(=O)N(C)C)ccc2-c2ccc(S(=O)(=O)N(C)C)cc21	-25%	-18%	-26%	i	16%	i
CCC(=O)N1CCN(c2cc(N3CCCC3)c(F)cc2[N+](=O)[O-])CC1	?	-2%	?	i	12%	?
C[C@@H]1C=C(C(=O)N2CCOCC2)O[C@H](OCc2ccc(CO)cc2)C1	9%	13%	10%[9.22 µM]	i	-10%	i
SMILES	HT1080 IDH1KD tx	HT1080-NT tox	SW480 rerep	KB-3-1 tox	MCF10A rereplic	KB-V1 cytotox
COc1ccc(/C=N/NC(=O)c2ccoc2C)cc1COc1c(C)cccc1C	5.2µM*	4.6µM*	?	?	7.1µM*	?
CCOC(=O)C1=C(C)N(CC(C)C)C(=O)/C1=C\c1ccc(OCC(=O)Nc2ccccc2)cc1	?	-24%	6%	i	14%	?
CCC1CCc2c(sc(NC(=O)C3c4ccccc4Oc4ccccc43)c2C(N)=O)C1 (stereo not given)	3%	-8%	100%	i	?	i
CCc1ccc2c(c1)NC(=O)C2(C)Cc1ccc(F)cc1 (stereo not given)	?	?	nt	i	nt	?
CCC(NC(C)C)C(O)c1ccc(O)c(O)c1 (stereo not given)	-12%	-26%	2%	i	-32%	i
Cc1cccc(C(c2sc3nc(-c4ccco4)nn3c2O)N2CCOCC2)c1 (stereo not given)	nt	nt	nt	i	nt	?
CC(C)(C)C1=CC(=Nc2ccccc2N)C=C(C(C)(C)C)C1=O	?	?	?	?	-6%	?
COc1ccc(CN(C(=O)c2snc(C(N)=O)c2N)C(C(=O)NC(C)(C)C)c2ccco2)cc1 (stereo not given)	-17%	14%	0%	i	5%	i
CCOC(=O)c1ccc(NC(=O)CC2C(=O)N(c3ccc(F)cc3)C(=O)N2CCC(C)C)cc1 (stereo not given)	?	5%[9.24 µM]	18%	21µM*	?	?
Cc1cccc2nc(-c3ccccn3)c(Nc3ccc(F)cc3)n12	nt	nt	nt	i	nt	?
Cc1ccc2c(c1)C(=O)OC(C(=O)Nc1ncc(Cc3ccc(C(C)C)cc3)s1)C2 (stereo not given)	nt	nt	nt	i	nt	i
COc1ccc(F)c(CN2CCC(N3CCC(C(=O)N4CCOCC4)CC3)CC2)c1	-2%	0%	-3%	i	1%	i
O=c1cc(CSc2nnc(Nc3ccccc3F)s2)nc2sccn12	18µM*	?	?	?	?	16µM*
c1ccc2c(N3CCCCC3)nc(N3CCOCC3)nc2c1	-2%	21%	12%	i	0%	i
O=C1OCCN1C(=O)[C@H]1[C@H](c2ccc(F)cc2)C(c2ccccc2)=NN1c1ccccc1	-11%	-11%	21µM*	i	5.2µM*	i
COc1ccc(N=C2C(=O)N3c4c(cccc42)C(C)=CC3(C)C)cc1	-29%	-22%	21µM*	i	21µM*	?
COc1ccc(OCC(=O)NNC(=O)c2nn(C)c(=O)c3ccccc23)cc1	1%	3%	-4%	i	12%	i
CC(C)C[C@@H](CN1CCC[C@H]1CN1C(=O)C(=O)NC[C@@H]1Cc1ccccc1)N1C[C@H](Cc2ccc(O)cc2)N(CC2CCCCCC2)C(=O)C1=O	18µM*	23µM*	nt	?	nt	i
CC(=O)Nc1nonc1-c1nnc(SCc2ccc(Cl)cc2)n1C	nt	nt	nt	i	nt	i
